ALDH1A1 block: blocks purified human ALDH1A1 activity. 7.3% of 220,000 active. Potency, µM (top dose mostly 75.3 µM), hits mostly inhibitors. AID 1030. P00352. Purified ALDH1A1, NADH fluorescence, propionaldehyde substrate
Target sequence (P00352 whole entry, looked up): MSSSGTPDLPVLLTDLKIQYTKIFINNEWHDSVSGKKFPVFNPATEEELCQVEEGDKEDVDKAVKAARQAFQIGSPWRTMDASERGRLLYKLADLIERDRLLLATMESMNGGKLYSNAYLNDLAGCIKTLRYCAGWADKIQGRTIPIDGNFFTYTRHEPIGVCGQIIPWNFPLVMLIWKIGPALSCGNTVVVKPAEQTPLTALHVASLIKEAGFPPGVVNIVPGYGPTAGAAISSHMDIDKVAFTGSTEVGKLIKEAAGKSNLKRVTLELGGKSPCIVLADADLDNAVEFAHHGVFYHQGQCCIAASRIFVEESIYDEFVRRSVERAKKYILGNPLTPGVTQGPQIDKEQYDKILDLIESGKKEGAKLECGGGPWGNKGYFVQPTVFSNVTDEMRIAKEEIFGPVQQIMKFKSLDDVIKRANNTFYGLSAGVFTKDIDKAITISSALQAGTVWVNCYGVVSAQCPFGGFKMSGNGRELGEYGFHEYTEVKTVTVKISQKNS
IMPase cell inh: cell-permeable inhibitors of inositol monophosphatase (IMPase); CHO-M1 cells, IP1 accumulation, HTRF TR-FRET ratio; inhibition (IP1 accumulation), % at 46.1 µM; 120,000 tested, under 10 active; active means well fitted curve in the direction sought with a large enough effect in the signal ratio, not every such curve was filed as active; inconclusive means small, poorly fitted or top-dose-only effect, or a change in a side signal; inactive means no such curve, though single readings can be large or run the other way; the % refers to the signal ratio;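 further: cells stimulated with carbachol in lithium chloride buffer; higher means more IMPase inhibition seen as more IP1 and lower FRET ratio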
Target sequence (P97697 whole entry, looked up): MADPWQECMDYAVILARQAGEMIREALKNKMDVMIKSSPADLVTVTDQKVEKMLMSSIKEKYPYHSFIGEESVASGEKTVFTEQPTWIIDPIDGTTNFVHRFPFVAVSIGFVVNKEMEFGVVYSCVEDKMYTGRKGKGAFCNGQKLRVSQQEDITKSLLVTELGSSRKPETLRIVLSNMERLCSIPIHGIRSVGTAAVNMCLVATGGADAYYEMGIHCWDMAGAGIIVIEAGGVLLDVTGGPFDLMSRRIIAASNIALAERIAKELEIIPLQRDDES
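Carbachol-driven Gq signalling in CHO-M1 cells (2000/well) generates IP1. Compounds that block IMPase raise IP1 and so reduce the FRET signal from Eu-anti-IP1 and d2-IP1 after a 10 min room-temperature lysis.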
HPGD inh: blocks human HPGD enzyme activity; P15428; purified HPGD, NADH fluorescence kinetic, PGE2 substrate; Potency, µM, actives largely listed as inhibitors; 4.3% of 150,000 active; AID 894
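20 nM HPGD preincubated 15 min at room temperature with compound in 50 mM Tris-HCl pH 8, 0.01% Tween 20. Started with 1 mM NAD+ and 30 uM prostaglandin E2; NADH fluorescence (360/450 nm) read 5 times over 30-s intervals, last minus first.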
Large screens that a line does not name were inactive. In the library only some 9% were active in any assay of this set; here they are far more common. Unless noted, the call rests on the fitted dose curve; in most records, active means well fitted inhibition curve with a large enough effect (not every such curve was filed as active); inconclusive means small, poorly fitted or top-dose-only effect, or another doubt; inactive means no such curve, though single readings can be large or run the other way.

COC(=O)C1=C(C)OC(N)=C(C#N)C1c1cccnc1 (stereo not drawn)	none
CN(Cc1ccccc1)C(=O)c1ccccc1Br	HPGD inh inconclusive (no result: IMPase cell inh)
COC(=O)c1ccc(-c2noc(CN(C)CCC3CCCCO3)n2)cc1 (stereo not drawn)	ALDH1A1 block 8.91µM (no result: IMPase cell inh, HPGD inh)
O=S(=O)(NNc1ccc(Cl)nn1)c1ccc(F)cc1	ALDH1A1 block 28.2µM, HPGD inh 3.55µM (no result: IMPase cell inh)
CN(C)/C=C/C(=O)/C=C/c1cn(-c2ncc(C(F)(F)F)cc2Cl)c2ccccc12	HPGD inh 14.1µM
O=C(NCc1ccco1)c1nc2c(nnn2Cc2ccccc2Cl)c(=O)[nH]1	HPGD inh 14µM
CC(C)[C@@H](CC(=O)N[C@@H]1CCNC[C@H]1C(=O)N[C@H](CC(=O)N[C@@H](CCC(=O)O)CC(=O)O)Cc1ccccc1)NC(=O)C[C@H](CO)NC(=O)[C@@H]1CCCC[C@H]1N	none (no result: IMPase cell inh)
O=C(CNC1CCCCCC1)c1cccs1	ALDH1A1 block 6µM, HPGD inh inconclusive (no result: IMPase cell inh)
COC(=O)C1=C(C(=O)OC)[C@@H]2Nc3ccccc3[C@@]23C[C@@H](C(=O)OC)N(S(=O)(=O)c2c(C)noc2C)C3=N1	ALDH1A1 block inconclusive (no result: IMPase cell inh)
O=C(NCc1ccccc1)C1CC(=O)N(c2ccc(OCC(=O)N3CCCC3)cc2)C1 (stereo not drawn)	none
c1ccc(-c2nn3c(Cn4cnc5ccccc54)nnc3s2)cc1	ALDH1A1 block 2.24µM, HPGD inh 4.47µM
O=C(CC1C(=O)CCCC1=O)c1ccccc1	ALDH1A1 block 8.9µM (no result: IMPase cell inh, HPGD inh)
O=C(CNC(=O)c1ccco1)Nc1ccc(F)cc1	none (no result: IMPase cell inh, HPGD inh)
Cc1n[nH]c(=O)[nH]c1=O	none
Cc1ccc(NC(=O)N/C=C/c2ccc(Cl)cc2)cc1	ALDH1A1 block 22µM
c1ccc(-c2ccc(C3=Nn4c(Cn5nnc6ccccc65)nnc4SC3)cc2)cc1	ALDH1A1 block 28.2µM, HPGD inh 17.8µM
CCOC(=O)c1cc2c(N)c(C(=O)c3ccc(Br)cc3)sc2[nH]c1=O	none (no result: IMPase cell inh, HPGD inh)
CC(C)CN1CCCC2(CCN(C(=O)c3cccn3C)CC2)C1	none (no result: IMPase cell inh)
C#CCSc1nc(C)cc(C(=O)OCC)c1C#N	none (no result: IMPase cell inh, HPGD inh)
C=CCN(C(=O)CSC1=NC(=O)CN1C(C)=O)c1nc(C)c(-c2ccccc2)s1	ALDH1A1 block 6.3µM (no result: IMPase cell inh, HPGD inh)
COc1ccc(N2CC(NC(=O)Nc3ccccc3)CC2=O)cc1 (stereo not drawn)	none (no result: IMPase cell inh, HPGD inh)
CCOc1cc(CNn2cn[nH]c2=S)cc(Cl)c1OCc1ccccc1F	HPGD inh inconclusive
CCOc1ccccc1/C=N/NC(=O)CNC(=O)c1cccs1	none (no result: IMPase cell inh, HPGD inh)
COc1ccc(C2c3c(oc4ccccc4c3=O)C(=O)N2c2nc(C)c(C)s2)cc1 (stereo not drawn)	none (no result: ALDH1A1 block, HPGD inh)
COc1ccc(C(=O)N(Cc2ccco2)Cc2cccs2)c(O)c1	ALDH1A1 block 13µM, HPGD inh inconclusive
CCOC(=O)c1c(NC(=O)CCCC(=O)O)sc2c1CCC2	none (no result: IMPase cell inh, HPGD inh)
COCCNC(=O)C(=O)N/N=C/c1ccc(C(=O)OC)cc1	none (no result: IMPase cell inh, HPGD inh)
N/C(Cc1ccc(Cl)cc1)=N\OC(=O)C1CCCCC1	none (no result: IMPase cell inh)
CCCN1CNC(=S)N(Cc2ccccc2)C1	none
Oc1ccc(/C(Cc2ccccn2)=N\Nc2ccccc2)c(O)c1	ALDH1A1 block 18µM (no result: IMPase cell inh, HPGD inh)
CCOC(=O)c1[nH]c(CO)c(C(=O)OCC)c1C	none (no result: IMPase cell inh, HPGD inh)
C=CCNC1=C(Cl)C(=O)N(c2ccccc2Cl)C1=O	ALDH1A1 block 25µM
O=C(Nc1ccc2c(c1)OCCO2)N1CCN(Cc2ccccc2)CC1	none (no result: IMPase cell inh, HPGD inh)
CC(C)(C)n1nnnc1C(c1cccs1)N1CCN(C(=O)c2ccco2)CC1 (stereo not drawn)	none
CCCn1c(=N)n(CCOc2ccc(OC)cc2)c2ccccc21	none
C=CCSc1nccc(-c2cc(Cl)sc2Cl)n1	none
CC(C)Cn1c(=O)c(-[n+]2ccccc2)c([O-])c2ccccc21	ALDH1A1 block 2.8µM (no result: IMPase cell inh, HPGD inh)
CCCCOc1cccc(OCC(=O)Nc2nc3ccccc3[nH]2)c1	none (no result: IMPase cell inh)
Cc1occc1C(=O)N/N=C/C=C/c1ccccc1[N+](=O)[O-]	none (no result: IMPase cell inh, HPGD inh)
COc1ccc(Br)c(C(=O)NCCC(C)C)c1	HPGD inh 12.6µM (no result: IMPase cell inh)
C=C(C(=O)OC)C(NC(=O)OC)c1ccccc1 (stereo not drawn)	none (no result: IMPase cell inh)
CCCCn1c(=O)c(-[n+]2ccccc2)c([O-])c2ccccc21	ALDH1A1 block 14µM
CC(C)(O)C#Cc1ccc(CN2CCN(Cc3ccsc3)C(CCO)C2)s1 (stereo not drawn)	none (no result: IMPase cell inh, HPGD inh)
Cc1ccc(CN2C(=O)CCC2C(=O)NCc2ccccc2Cl)cc1 (stereo not drawn)	none (no result: IMPase cell inh, HPGD inh)
Cc1coc(=N)n1CC(=O)c1ccc(Cl)cc1	none (no result: IMPase cell inh, HPGD inh)
CN1CCc2ccccc2CC1=O	none (no result: IMPase cell inh)
COc1ccc(C(=O)NNC(=O)CSc2nnc(C)n2C)cc1	none (no result: IMPase cell inh, HPGD inh)
COCCSc1ccccc1C(=O)Nc1nncs1	ALDH1A1 block inconclusive
COC(=O)C1=C(C)NC(=O)/C1=C\c1cc(C)n(-c2ccccc2F)c1C	ALDH1A1 block 16µM (no result: IMPase cell inh, HPGD inh)
O=C(CSc1ncn[nH]1)CSc1ncn[nH]1	none (no result: IMPase cell inh, HPGD inh)
CCn1c(SCC(=O)N/N=C/c2cc(OC)c(O)c(OC)c2)nc2ccccc21	ALDH1A1 block inconclusive
CCOC(=O)c1c(N)sc2c1CCN(Cc1ccccc1)C2	none (no result: IMPase cell inh)
CCCCOc1ccc(C(=O)N2CC(C)OC(C)C2)cc1 (stereo not drawn)	ALDH1A1 block 0.079µM, HPGD inh inconclusive
COc1ccc(OC)c(-c2c3cc(O)c(=O)cc-3oc3cc(O)c(O)cc23)c1	ALDH1A1 block inconclusive, HPGD inh 14µM (no result: IMPase cell inh)
c1ccc(Cn2nnnc2C(c2cccs2)N2CCSCC2)cc1 (stereo not drawn)	ALDH1A1 block inconclusive
CC(C)c1nc(SCC(=O)N2CCCC2)c2ccccc2n1	ALDH1A1 block 3.16µM
COC(=O)NC/C=C\c1nc(CCCO)co1	none (no result: IMPase cell inh, HPGD inh)
NC(=O)c1ccc(N=C2C(=O)Nc3ccc([N+](=O)[O-])cc32)cc1	ALDH1A1 block 13µM (no result: IMPase cell inh, HPGD inh)
CC[C@H]1C2=C3C(CC[C@H]4C(OC)OC[C@](C)([C@@H]34)N(C(=O)OC(C)(C)C)C2)C(CO)C1CO (stereo partly drawn)	none (no result: IMPase cell inh)
CCCCOc1cccc(NC(=O)CSc2nnc(C)s2)c1	none (no result: ALDH1A1 block, HPGD inh)
Cc1cccc(C(=O)NC(=S)Nc2ccc(Cc3ccncc3)cc2)c1	ALDH1A1 block 20µM, HPGD inh inconclusive
C[C@H](N)C(=O)OC(C)(C)Cc1ccc(Cl)cc1	none (no result: ALDH1A1 block, HPGD inh)
COc1cccc(Sc2ccccc2/C=N/NC(N)=O)c1	none (no result: IMPase cell inh, HPGD inh)
Cc1nnc(NC(=O)CSc2nnc(-c3ccco3)o2)s1	none (no result: IMPase cell inh, HPGD inh)
Cc1ccc(-n2c([S-])c(C(=O)NC(C)c3ccccc3)[n+]3ccccc23)cc1 (stereo not drawn)	ALDH1A1 block 3.2µM (no result: IMPase cell inh, HPGD inh)
CN1c2ccsc2/C(=N/NC(=O)c2c(F)cccc2F)CS1(=O)=O	ALDH1A1 block inconclusive, HPGD inh inconclusive
COc1ccc(C(=S)N2CCCCC2)cc1Br	none (no result: IMPase cell inh, HPGD inh)
CC1CCc2c(sc(Nc3nc4c(F)cccc4s3)c2C(N)=O)C1 (stereo not drawn)	ALDH1A1 block inconclusive, HPGD inh inconclusive
